Test results as given in PubChem BioAssay AID720650 (Broad Institute, 2013).
The source made the active and inactive calls. No rule for the calls is given here.

assay: C difficile toxins, biochemical counterscreen, UDPG substrate absence, confirmatory dose response (AID 720650); details: series mostly up to 19.5 µM; activity change, negative = inhibition: at the top concentration

SMILES | activity change, negative = inhibition | AC50
O=C(c1cn(-c2ccccc2)nc1-c1ccncc1)n1nnc2ccccc21 | -3.97% (inactive) | –
O=C(NCc1ccccc1)[C@@H]1CCCN1C(=O)[C@@H]1CCCN1C(=O)c1cccs1 | -1.67% (inactive) | –
C=CC[C@@H](CC(=O)N(CCO)Cc1ccccc1)C(=O)NC[C@@H](OC(=O)[C@@H](CC=C)CC(=O)OC(C)(C)C)c1ccccc1 | -9.68% (inactive) | –
CCOC(=O)/C=c1/s/c(=C/c2ccc3cc(OC)ccc3c2)c(=O)n1CC(=O)NCC1CCCO1 (stereo not given) | -9.72% (inactive) | –
O=C1Nc2ccc(Br)cc2C1Cc1ccccc1F (stereo not given) | – | 7.69 µM (active)
O=c1[nH]c(CSc2nnc(Cc3ccccc3)o2)nc2ccccc12 | -13.2% (inactive) | –
COc1ccc(C2=NS(=O)(=O)N(C)C(C(=O)NC(C)c3ccccc3)=C2)cc1OC (stereo not given) | -14% (inactive) | –
CCCN1CCN(C(=O)C2CCN(S(=O)(=O)c3c(C)noc3/C=C/c3ccc(C)cc3)CC2)CC1 | -11.9% (inactive) | –
CCOCCCNC(=O)C1CCN(S(=O)(=O)c2c(C)noc2/C=C\c2ccc(OC)cc2)CC1 | – | inactive
O=C(CCC(=O)N1CCSc2ccccc21)Nc1cccc(F)c1 | -8.2% (inactive) | –
CC(=O)Nc1ccc(OC(=O)Oc2ccc(NC(C)=O)cc2)cc1 | – | > 39 µM (inactive)
O=C(COc1cccc(C(F)(F)F)c1)N1CCN(c2ccc(O)cc2)CC1 | 10.8% (inactive) | –
COc1ccc(C2=NS(=O)(=O)N(C)C(C(=O)N(C)Cc3ccccc3)=C2)cc1OC | -7.42% (inactive) | –
O=C(CNS(=O)(=O)c1ccccc1)N/N=C/c1ccc(O)cc1 | – | 14.9 µM (active)
C=C1CCN(Cc2ccccc2)S(=O)(=O)c2ccccc21 | -1.24% (inactive) | –
